From PubChem BioAssay (Tox21)
Results filed as inconclusive are left out. Activity calls are given as the source filed them. Unless noted, calls come from the whole dose curve; as a rule, active = well fitted curve in the direction sought with a large enough effect in the repeat runs; inconclusive = weak or mixed curves; inactive = no such curve, though single readings can be large; an effect the other way counts as inactive or inconclusive.

Experiments:
[1] = qHTS assay to identify small molecule agonists of the vitamin D receptor (VDR) signaling pathway - cell viability counter screen (AID 743224); note: series mostly up to about 63 µM; nearly all actives have a fitted effect of over 50% in size
Procedure, shortened: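 Compounds were pin-transferred onto VDR-bla cells plated 4 h earlier; following 16 h incubation at 37C, cell viability was quantified by CellTiter-Glo luminescence after 30 min at room temperature.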

[2] = qHTS assay to identify small molecule antagonists of the vitamin D receptor (VDR) signaling pathway - cell viability counter screen (AID 743225); note: nearly all actives have a fitted effect of over 50% in size
Procedure, shortened: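 In this counter screen, VDR-bla HEK 293T cells receive test compound plus 3 nM final calcitriol for 16 h at 37C. Room-temperature steps of 2 h with the beta-lactamase substrate, then 30 min with CellTiter-Glo, precede the luminescence read.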

[3] = qHTS assay to identify small molecule agonists of the NFkB signaling pathway - cell viability counter screen (AID 1159515; calls by dose curve; note: series mostly up to about 61 µM; nearly all actives have a fitted effect of over 55% in size)
Procedure, shortened: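 Parallel cytotoxicity counter screen in ME-180 cells carrying an NFkB-response-element beta-lactamase reporter, 2,000 cells/well. Compound exposure lasted 5 hr at 37 C, 5% CO2. Cell viability was quantified by CellTiter-Glo luminescence.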

[4] = qHTS assay to identify small molecule agonists of the endoplasmic reticulum stress response signaling pathway (AID 1159516; active = well fitted activation curve with a large enough effect in the signal ratio in the repeat runs, not every such curve was filed as active; the % refers to the signal ratio)
Procedure, shortened: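 Using a HeLa line with an ESRE-driven beta-lactamase gene, agonist activity was measured by FRET substrate fluorescence (460 and 530 nm emission) after cells were treated with compounds for 5 hr at 37 C and 5% CO2.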

[5] = qHTS assay to identify small molecule agonists of the endoplasmic reticulum stress response signaling pathway - cell viability counter screen (AID 1159517; calls by dose curve;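 note: HeLa cells carrying an ER stress response element beta-lactamase reporter; series mostly up to about 61 µM; nearly all actives have a fitted effect of over 50% in size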)
Procedure, shortened: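 Cpd-treated ESRE-bla HeLa (5 hr, 37 C) → LiveBLAzer 2 hr RT → CellTiter-Glo 30 min RT → luminescence.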

[6] = qHTS assay to identify small molecule antagonists of the retinoid-related orphan receptor gamma (ROR-gamma) signaling pathway - cell viability counter screen (AID 1159520); note: nearly all actives have a fitted effect of over 50% in size
Procedure, shortened: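 Tet-on ROR gamma CHO cells (1,000/well) were plated 4 hr, given compounds in DMSO for 2 hr at 37 C, then induced with 1 uM final doxycycline for 16 hr. Viability was read as ATP by CellTiter-Glo luminescence after 30 min.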

[7] = target: Nuclear receptor ROR-gamma (Homo sapiens) (UniProt P51449); experiment: qHTS assay to identify small molecule antagonists of the retinoid-related orphan receptor gamma (ROR-gamma) signaling pathway (AID 1159521)
Procedure, shortened: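 Screening format: cell-based luciferase reporter in CHO cells with doxycycline-inducible RORγ. Compound pre-exposure lasts 2 h, doxycycline is 1 uM final, induction runs 16 h at 37 C, and ONE-Glo luminescence is read.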

[8] = qHTS assay to identify small molecule agonists of the AP-1 signaling pathway - cell viability counter screen (AID 1159525; calls by dose curve; note: nearly all actives have a fitted effect of over 55% in size)
Procedure, shortened: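 Each titration point was normalised to DMSO and tetra n-octyl ammonium bromide controls. The read was Cell Titer Glo luminescence after 30 min at RT, following 5 h compound exposure of ME-180 AP-1-bla cells at 37 °C.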

[9] = qHTS assay to identify small molecule agonists of the AP-1 signaling pathway (AID 1159526; calls by dose curve)
[10] = target: Retinoic acid receptor RXR-alpha (Homo sapiens) (UniProt P19793); experiment: qHTS assay to identify small molecule agonists of the RXR signaling pathway (AID 1159527; calls by dose curve; note: nearly all actives have a fitted effect of over 35% in size)
Procedure, shortened: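 Fluorescence ratio readout (460 vs 530 nm) from GeneBLAzer RXR-alpha HEK 293T cells after 16 hr compound treatment; cells seeded 5 hr beforehand in low-serum, charcoal-stripped medium.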

[11] = qHTS assay to identify small molecule agonists of the RXR signaling pathway - cell viability counter screen (AID 1159529)
Procedure, shortened: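 Viability read-out for the RXR-alpha agonist qHTS: luminescent CellTiter-Glo signal after 30 min at RT. HEK 293T bla reporter cells, 2% charcoal-stripped FBS, 16 hr compound incubation; tetraoctyl ammonium bromide as cytotoxic control.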

[12] = qHTS assay to identify small molecule antagonists of the retinoid acid receptor (RAR) signaling pathway - cell viability counter screen (AID 1159551); note: nearly all actives have a fitted effect of over 35% in size
Procedure, shortened: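 ATP-based viability, C3RL4 cells, 6 h at 37 C with 1 uM final retinol co-added after compound; luminescence read 30 min post CellTiter-Glo, RT.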

[13] = qHTS assay to identify small molecule antagonists of the estrogen related receptor (ERR) signaling pathway - cell viability counter screen (AID 1224818);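 note: series mostly up to about 46 µM; viability measured after 17.5 h of compound exposure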
Procedure, shortened: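 Quantitative high-throughput viability counter screen in ERR cells. Compounds (DMSO) incubated 17.5 h at 37 C; read-out was CellTiter-Fluor fluorescence.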

[14] = qHTS assay to identify small molecule antagonists of the estrogen related receptor signaling pathway with the pleiotropic PPARgamma coactivator (PGC) cell viability counter screen (AID 1224822; note: series mostly up to about 46 µM)
Procedure, shortened: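 Cytotoxicity in the PGC/ERR cell line is assessed with CellTiter-Fluor, read as fluorescence intensity 30 min after reagent addition, following 17.5 h compound treatment at 37 C.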

[15] = qHTS assay to identify small molecule agonists of the retinoic acid receptor (RAR) signaling pathway (AID 1159553)
Procedure, shortened: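 Quantitative high-throughput format: the Tox21 10K library was tested on C3RL4 RARE-luciferase cells for 6 hr at 37 C and 5% CO2, with luminescence measured after a 30 min room-temperature reagent step.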

[16] = qHTS assay to identify small molecule antagonists of the estrogen related receptor (ERR) signaling pathway (AID 1224819)
Procedure, shortened: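 ERR reporter cell line (NTP) plated at 2,000 cells/well, settled 6 h at 37C/5% CO2, then exposed to LOPAC compounds for 18 h at 37C. One-Glo luciferase luminescence read after 30 min at room temperature.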

[17] = qHTS assay to identify small molecule agonists of the estrogen related receptor (ERR) signaling pathway (AID 1224820)
Procedure, shortened: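 After 6 h plating (2,000 cells/well) and 18 h compound treatment at 37 C, ERR cells were lysed with One-Glo and luminescence read after 30 min at room temperature.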

[18] = tested on: estrogen-related receptor alpha (ERRalpha) with PGC-1alpha coactivator, human; experiment: qHTS assay to identify small molecule antagonists of the estrogen related receptor signaling pathway with the pleiotropic PPARgamma coactivator (PGC) (AID 1224821; calls by dose curve)
Procedure, shortened: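 Luminescence from One-Glo luciferase reagent (30 min, room temperature) measured after 18 h compound treatment at 37 °C. Cells carry the PGC/ERR reporter and were seeded 6 h prior to dosing.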

[19] = qHTS assay to identify small molecule agonists of the estrogen related receptor signaling pathway with the pleiotropic PPARgamma coactivator (PGC) (AID 1224823)
Procedure, shortened: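 Luminescence from One-Glo reagent (30 min, room temperature) was read after 18 h compound treatment at 37 C of PGC/ERR cells plated 6 h beforehand; compounds delivered in DMSO by pin tool.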

Measured: Potency

Sequence of Retinoic acid receptor RXR-alpha (Homo sapiens) (P19793 whole entry, looked up): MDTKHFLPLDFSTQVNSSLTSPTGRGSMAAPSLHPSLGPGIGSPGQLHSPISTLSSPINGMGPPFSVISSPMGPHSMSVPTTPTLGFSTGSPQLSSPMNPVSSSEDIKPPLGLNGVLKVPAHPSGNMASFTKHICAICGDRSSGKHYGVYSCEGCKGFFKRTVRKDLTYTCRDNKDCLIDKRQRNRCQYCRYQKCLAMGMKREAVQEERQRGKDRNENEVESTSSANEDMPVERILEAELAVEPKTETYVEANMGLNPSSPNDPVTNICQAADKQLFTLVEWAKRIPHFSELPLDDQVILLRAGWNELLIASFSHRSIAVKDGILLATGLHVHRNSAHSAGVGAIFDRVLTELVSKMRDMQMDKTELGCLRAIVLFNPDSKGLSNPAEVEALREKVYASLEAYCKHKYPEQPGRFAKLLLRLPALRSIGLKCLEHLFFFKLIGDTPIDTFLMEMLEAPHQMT

CC[C@H]1OC(=O)[C@H](C)[C@@H](O[C@H]2C[C@@](C)(OC)[C@@H](O)[C@H](C)O2)[C@H](C)[C@@H](O[C@@H]2O[C@H](C)C[C@H](N(C)C)[C@H]2O)[C@](C)(OC)C[C@@H](C)C(=O)[C@H](C)[C@@H](O)[C@]1(C)O
not listed: [13] | [14] | [15] | [16] | [17] | [18] | [19]
inactive: all other assays above

COc1ccnc(CS(=O)c2nc3cc(OC(F)F)ccc3[nH]2)c1OC (configuration not stated)
not listed: [13] | [14] | [15] | [16] | [17] | [18] | [19]
inactive: all other assays above

CC[N+](CC)(CC)CCOc1cccc(OCC[N+](CC)(CC)CC)c1OCC[N+](CC)(CC)CC
not listed: [15] | [16] | [17] | [18] | [19]
inactive: all other assays above

CC(=O)OCC(=O)[C@@]1(O)[C@H](C)C[C@H]2[C@@H]3CCC4=CC(=O)C=C[C@]4(C)[C@@]3(F)[C@@H](O)C[C@@]21C
not listed: [13] | [14] | [15] | [16] | [17] | [18] | [19]
inactive: all other assays above

c1coc(CNc2ncnc3nc[nH]c23)c1
not listed: [13] | [14] | [15] | [16] | [17] | [18] | [19]
inactive: all other assays above

CC(C)(C)C(=O)c1ccccc1
not listed: [13] | [14] | [15] | [16] | [17] | [18] | [19]
inactive: all other assays above

CC(C#N)(CCC(=O)O)N=NC(C)(C#N)CCC(=O)O (configuration not stated)
not listed: [13] | [14] | [15] | [16] | [17] | [18] | [19]
inactive: all other assays above

C=CCOCC(O)CO (configuration not stated)
not listed: [13] | [14] | [15] | [16] | [17] | [18] | [19]
inactive: all other assays above

c1ccc(Cc2ccccc2)cc1
not listed: [13] | [14] | [15] | [16] | [17] | [18] | [19]
inactive: all other assays above

CCOCC(C)O (configuration not stated)
not listed: [2] | [13] | [14] | [15] | [16] | [17] | [18] | [19]
inactive: all other assays above

NC(=O)NC1N=C([O][Al])NC1=O (configuration not stated)
not listed: [13] | [14] | [15] | [16] | [17] | [18] | [19]
inactive: all other assays above

CO/N=C(\C(=O)N[C@@H]1C(=O)N2C(C(=O)O)=C(CSc3nc(=O)c(O)nn3C)CS[C@H]12)c1csc(N)n1
not listed: [13] | [14] | [16] | [17] | [18] | [19]
inactive: all other assays above

CCC(=O)OCc1ccccc1
not listed: [13] | [14] | [15] | [16] | [17] | [18] | [19]
inactive: all other assays above

CC(C)(C#N)Nc1nc(Cl)nc(NC2CC2)n1
not listed: [13] | [14] | [15] | [16] | [17] | [18] | [19]
inactive: all other assays above

COc1cccc(OC)c1C(=O)N[C@@H]1C(=O)N2[C@@H]1SC(C)(C)[C@@H]2C(=O)O
not listed: [13] | [14] | [15] | [16] | [17] | [18] | [19]
inactive: all other assays above

CN(C)C(=O)Oc1ccc[n+](C)c1
not listed: [1] | [15]
inactive: all other assays above

CC(=O)Oc1cccc(C)c1
not listed: [13] | [14] | [15] | [16] | [17] | [18] | [19]
inactive: all other assays above

CCCCN(CCC(=O)OCC)C(C)=O
not listed: [13] | [14] | [15] | [16] | [17] | [18] | [19]
inactive: all other assays above

CCCCc1ccc2c(n1)[C@@H](c1ccc(OC)cc1C[C@H](C)C(=O)O)[C@H](C(=O)O)[C@H]2c1ccc2c(c1)OCO2
not listed: [13] | [14] | [15] | [16] | [17] | [18] | [19]
inactive: all other assays above

CCOC(=O)c1cnc2c(cnn2CC)c1NN=C(C)C
inactive: [13] | [14]
